Laboratory results from paper PMC4336329 (PLoS ONE, 2015).
Hit rate of the full screen: of about 310,000 compounds, about 14,000 (4.5%) showed an effect of 50% or more. Effects have a minus sign here. The list comes from a sample in which strong results are over-represented; it also holds similar structures and randomly drawn compounds.

molecular target: human ether-à-go-go-related gene (hERG) potassium channel (human, UniProt Q12809); test: primary screen, population patch clamp on CHO cells stably expressing hERG; higher = less effect of the substance
Sequence (Q12809 whole entry, looked up): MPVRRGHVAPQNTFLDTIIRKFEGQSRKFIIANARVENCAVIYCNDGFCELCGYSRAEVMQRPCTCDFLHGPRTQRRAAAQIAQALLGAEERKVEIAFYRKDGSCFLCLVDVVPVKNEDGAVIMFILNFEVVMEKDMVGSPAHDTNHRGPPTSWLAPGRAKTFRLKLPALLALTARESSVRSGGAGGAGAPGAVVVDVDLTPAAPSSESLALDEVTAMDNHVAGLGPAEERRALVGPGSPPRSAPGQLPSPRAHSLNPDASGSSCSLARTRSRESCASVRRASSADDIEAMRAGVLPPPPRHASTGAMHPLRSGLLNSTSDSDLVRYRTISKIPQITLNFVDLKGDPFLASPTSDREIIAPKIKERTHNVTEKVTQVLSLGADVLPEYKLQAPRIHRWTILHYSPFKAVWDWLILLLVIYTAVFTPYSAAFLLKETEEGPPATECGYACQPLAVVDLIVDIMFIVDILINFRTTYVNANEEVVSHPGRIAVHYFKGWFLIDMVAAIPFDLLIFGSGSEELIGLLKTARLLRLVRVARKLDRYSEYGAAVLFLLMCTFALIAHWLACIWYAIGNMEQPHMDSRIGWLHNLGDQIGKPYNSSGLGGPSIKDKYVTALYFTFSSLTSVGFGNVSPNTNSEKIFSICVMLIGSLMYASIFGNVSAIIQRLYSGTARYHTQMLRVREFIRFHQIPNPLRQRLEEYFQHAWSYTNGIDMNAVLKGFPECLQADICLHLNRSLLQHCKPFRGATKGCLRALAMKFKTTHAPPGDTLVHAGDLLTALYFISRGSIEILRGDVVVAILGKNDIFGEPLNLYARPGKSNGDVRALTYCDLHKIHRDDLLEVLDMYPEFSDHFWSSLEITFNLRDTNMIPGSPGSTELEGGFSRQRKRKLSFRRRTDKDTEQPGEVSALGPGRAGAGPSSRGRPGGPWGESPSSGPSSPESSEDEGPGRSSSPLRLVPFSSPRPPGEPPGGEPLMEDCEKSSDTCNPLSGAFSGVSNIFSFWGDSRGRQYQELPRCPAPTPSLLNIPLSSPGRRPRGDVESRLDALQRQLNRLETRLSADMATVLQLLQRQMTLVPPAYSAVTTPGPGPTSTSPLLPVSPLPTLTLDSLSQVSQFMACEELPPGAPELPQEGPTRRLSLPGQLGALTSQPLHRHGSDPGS
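Note: peak tail current of the secondary pulse compared with the same well before compound.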

| Structure (SMILES) | hERG current change (%, negative = inhibition) at 10uM |
| --- | --- |
| O=C(CCCCCn1c(=O)[nH]c2ccccc2c1=O)N1CCN(Cc2ccc3c(c2)OCO3)CC1 | -71.7% |
| CCCCN(CCCNC(=O)Cn1nc(CC)n2c(cc3sc(C)cc32)c1=O)Cc1ccccc1 | -47.1% |
| CCc1ccc2c(c1)c(N=NC1=NC(=O)CS1)c(O)n2C | 0.556% |
| COc1cc(OC)cc(-c2c(C#Cc3ccsc3)c3cc(-c4ccc5c(c4)OCCO5)ccc3n2C)c1 | 7.37% |
| COc1cc(Cl)c(C)cc1NC(=O)CN1CCCCCC1 | -0.067% |
| O=C(NCCc1ccccn1)c1ccc(OC(F)F)cc1 | -24.7% |
| O=C(NCCCc1ccccc1)c1ccccc1O | -0.415% |
| Cc1cccc(C)c1N(CC(O)Cn1c2ccccc2c2ccccc21)S(C)(=O)=O (centres unmarked) | 18.6% |
| O=C(Nc1ccc2c(c1)OCO2)c1nn(-c2ccccc2)c(=O)c2ccccc12 | 11% |
| COc1ccc2cc(C(=O)C3CCCN(Cc4cnc(C)s4)C3)ccc2c1 (centres unmarked) | -28.8% |
| CC(=O)Nc1c(O)nc(C)[nH]c1=O | 6.51% |
| COc1ccc(CC2(CO)CCN(CC3=Cc4cc(Cl)ccc4OC3)CC2)cc1 | -58.3% |
| COc1ccc(C)cc1N(CC(=O)O)S(=O)(=O)c1ccc(C)cc1 | 17.1% |
| O=C(NCc1cccnc1)c1nc(-c2ccccc2)n(-c2ccccc2)n1 | -14.7% |
| Br.COc1ccc(N=C/C=C2/C=C(c3ccccc3)OC(C)(C)O2)cc1 | -49.1% |
| Cc1nc2c(-c3ccc(F)cc3)c(C)nn2c(C)c1CCC(=O)NCc1ccco1 | -19.9% |
| CN(C)C(N)=NCCC[C@H](N)C(=O)O.Cl | 9.67% |
| CN1CCN(CCCCC(=O)c2ccccc2)CC1.Cl | -0.477% |
| COc1ccc(S(=O)(=O)N2CCCC(C(=O)NCc3ccco3)C2)cc1OC (centres unmarked) | 10.1% |
| CCN(CC)c1ccc(/C=C/c2ccc3ccc(OC)cc3[n+]2CC)cc1.[I-] | -82% |
| OCC[C@H]1C[C@@H](O)[C@H](O)[C@]2(Cc3ccccc3CCO2)O1 | -0.537% |
| Cc1nc2ccccc2c(=O)n1-c1cc(F)ccc1F | 8.31% |
| Cc1cccnc1NC(=O)c1ccc(Br)o1 | 32.6% |

| Structure (SMILES) | hERG current change (%, negative = inhibition) at 10uM |
| --- | --- |
| COc1ccccc1-c1cc(C(F)(F)F)nc(S(=O)(=O)CCCC(=O)N2CCOCC2)n1 | 2.47% |
| Cc1cc(NC(=O)CSc2nc3ccccc3c(=O)n2CCCC(=O)NCc2ccccc2)n[nH]1 | -8.72% |
| Cc1cccc(NC(=O)C(C)n2cc([N+](=O)[O-])cn2)n1 (centres unmarked) | -7.48% |
| CCC(C)C(NC(=O)OCc1ccccc1)C(=O)OCN1C(=O)c2ccccc2C1=O (centres unmarked) | -2.01% |
| CC(C)(C)c1cc(C(=O)NCCCn2ccnc2)cc(C(C)(C)C)c1.Cl | 13.1% |
| O=S(=O)(Cc1cc(-c2ccc(Cl)cc2)no1)c1ccccc1 | 0.608% |
| CCn1c2ccc(F)cc2c2nnc(SCCN3CCCCC3)nc21 | -61% |
| Cc1cc(C(=O)Nc2sc(C)c(C)c2C#N)c(C)o1 | 20.6% |
| CCn1c(CNc2cccc(Cl)c2)nnc1SCC(=O)OC1CCCCC1 | -25% |
| N#Cc1ccc(N2CCN(C(=O)c3cccc(F)c3)CC2)c(F)c1 | -66.8% |
| CC1CCCCN1C(=O)c1c([N+](=O)[O-])cnn1C (centres unmarked) | 18.7% |
| CCOC(=O)C1CCCN(C(=O)CNC(=O)c2nn(-c3ccc(OC)c(Cl)c3)c(=O)c3ccccc23)C1 (centres unmarked) | -5.66% |
| COC(=O)c1cc(CSc2ncnc3sccc23)oc1C | 16.6% |
| CC(=O)N1CC(C)Oc2ccc(S(=O)(=O)Nc3ccc(Cl)cn3)cc21 (centres unmarked) | 3.04% |
| O=C(NCCn1cccn1)C1CCC(=O)N(CCc2ccc(Cl)cc2)C1 (centres unmarked) | 5.51% |
| Cc1cccc(C)c1NC(=O)N1CCCC1C(=O)Nc1ccc(-n2cnnn2)cc1 (centres unmarked) | -35.8% |
| CCOC(=O)CSC1=N/C(=C\c2ccc(OC)c(OC)c2)C(=O)N1C | -69.7% |
| O=C(NC1CCCCC1)C1CC(=O)N(CCc2ccccc2)C1 (centres unmarked) | -7.01% |
| Cc1ccc2nc3c(c(N)c2c1)CCN3C.O=C(O)C(=O)O | -33.1% |
| COc1ccc(N2CCN(c3ncnc4scc(-c5ccc(C)cc5)c34)CC2)cc1 | 13% |
| Cc1ccc(NC(=O)/C(=C\c2cccnc2)NC(=O)c2ccco2)cc1 | -28.5% |
| COC(=O)CCCC1=CC2=C(c3ccccc3)C(=O)C(C)(OC(=O)C3CCCC3)C(=O)C2=CN1CC1CC1 (centres unmarked) | -39.9% |
| CCOC(=O)C1CCN(C(=O)CN(c2cc(OC)ccc2OC)S(=O)(=O)c2ccccc2)CC1 | -2.73% |

| Structure (SMILES) | hERG current change (%, negative = inhibition) at 10uM |
| --- | --- |
| CN(C)CCN1C(=O)C2C3C=CC(C3)C2C1=O (centres unmarked) | 20.6% |
| COC(=O)c1cccc([N+](=O)[O-])c1CN1CCCC(C(N)=O)C1 (centres unmarked) | 18.4% |
| CSCC(=O)NC1CCCc2c1cnn2-c1cc(F)cc(F)c1 (centres unmarked) | -12.6% |
| COc1cccc(-c2cccc(NC(=O)C3CCN(Cc4ccc(CO)o4)CC3)c2)c1 | -32.5% |
| CSc1ncc(CN2CCc3c([nH]c4ccccc34)C2c2cccc(O)c2)cn1 (centres unmarked) | -22.9% |
| CN(C)CCCN1C(=O)CSC1c1ccc([N+](=O)[O-])cc1.Cl (centres unmarked) | -46% |
| CCC(CO)NCc1ccc2c(c1)n(C)c(=O)n2C.Cl (centres unmarked) | 17.4% |
| O=C(Cc1csc(NC(=O)Nc2ccc(Cl)cc2)n1)NCc1cccnc1 | -50.8% |
| CCN1CCN(c2nc(-c3ccccc3)c3ccccc3n2)CC1 | -71.2% |
| Nc1ccccc1NC(=O)c1ccccc1 | 2.34% |
| Cc1cc(Nc2ccc(Cl)cc2)n2nnnc2n1 | 7.83% |
| COc1cc(CNCCNC(=O)c2nonc2N)ccc1OCc1ccc(Cl)cc1.Cl | -74.4% |
| OCC1(Cc2ccccc2)CCCN(Cc2ccc3c(c2)OCCO3)C1 (centres unmarked) | -24.6% |
| Cn1c(CNC(=O)OC(C)(C)C)nnc1SCC(=O)N1CCOCC1 | 8.91% |
| CC(C)c1ccc(CN2CCN(C(=O)CSc3nnnn3C3CC3)CC2)cc1 | -28.1% |
| Oc1c(N=NC(=S)Nc2ccccc2F)c2ccccc2n1Cc1ccc(F)cc1 | 18.7% |
| Nc1ccc2nc(SCC(=O)N3CCOCC3)sc2c1 | 17% |
| COCCCNc1nc2ccccc2nc1NS(=O)(=O)c1ccc(C)cc1 | -8.35% |
| O=C(N/C(=C\c1cccs1)C(=O)N1CCOCC1)c1cccs1 | -9.07% |
| COC(=O)c1c(SCc2cccc3ccccc23)nc(=O)[nH]c1C | 7.87% |
| CCOc1ccc(C2c3[nH]c4ccccc4c3CCN2Cc2cccn2-c2ncccn2)cc1 (centres unmarked) | -53.3% |
| C=CCn1c(=O)c2ccccc2n2c(SCc3nc4ccccc4s3)nnc12 | -34.4% |
| CCOC(=O)C(CCSC)NC(=O)CN.Cl (centres unmarked) | -6.89% |

| Structure (SMILES) | hERG current change (%, negative = inhibition) at 10uM |
| --- | --- |
| Cc1csc(NC(=O)c2ccc(COc3ccccc3)o2)n1 | -17.7% |
| CCOc1ccc(/C=C2/C(=O)NC(=O)N(CCc3ccc(F)cc3)C2=O)cc1 | 8.76% |
| COc1ccc(C(CCNCc2ccc(OC(C)C)cc2)c2ccccc2OC)cc1 (centres unmarked) | -76% |
| Cn1c(=O)[nH]c(=O)c2c1nc(N1CCCC1)n2CCCSc1nnnn1-c1ccccc1 | -13.5% |
| O=C(CSc1nc(=O)n(CCCN2CCOCC2)c2c1CCC2)Nc1ccc(F)cc1 | -39.5% |
| COc1ccc(CCC(C)NCc2ccc(Cl)c(Cl)c2)cc1 (centres unmarked) | -53.7% |
| COCC(=O)Nc1sc2c(c1C(=O)OC)CCCC2 | -11.7% |
| CC(C)CCOP(N)(=O)Oc1ccccc1 (centres unmarked) | 9.05% |
| COC(=O)CSc1[nH]c2ccc(Br)cc2c1[N+](=O)[O-] | 16.7% |
| CC(=O)Nc1ccc2c(COC(=O)CC3Sc4ccccc4NC3=O)cc(=O)oc2c1 (centres unmarked) | -9.75% |
| O=C(N/C=N/O)C(c1ccccc1)c1ncc(C(F)(F)F)cc1Cl (centres unmarked) | 3.35% |
| O=C(COc1ccc(Cl)cc1)N1CCN(C/C=C/c2ccccc2)CC1 | -70.7% |
| Cc1cc(OCCN2CCCC2)ccc1C(C)C | -22.5% |
| O=C(Nc1ccc(Oc2ccccc2)nc1)C1CCN(Cc2cccc(F)c2)CC1 | -49.8% |
| O=C(CCCc1ccccc1)NCCS(=O)(=O)N1CCN(c2ccc(F)cc2)CC1 | -39.3% |
| COc1cc(/C=N/NC(=O)Cc2ccccc2)ccc1Oc1ccc([N+](=O)[O-])cc1[N+](=O)[O-] | 1.03% |
| COc1ccc(C(=O)N2CCC(C(=O)N3CCN(c4ccccc4)CC3)CC2)cc1 | -48.7% |
| O=C(COC(=O)c1ccccc1C(=O)c1ccccc1)NCCc1ccccc1 | -64.8% |
| CN(C)CCCNC(=O)c1cc(C(=O)c2cccc(Cl)c2Cl)c[nH]1 | -51% |
| CCOC(=O)c1ccc(N2C(=O)c3n[nH]c(C)c3C2c2cccnc2)cc1 (centres unmarked) | -17.2% |
| O=C1/C(=C/N(C(=O)c2ccco2)c2ccc(Br)cc2)Sc2ccccc21 | -7.76% |
| O=C(NCc1ccc(F)cc1)C1CCCN1S(=O)(=O)c1ccccc1C(F)(F)F (centres unmarked) | -13.4% |
| CSCC[C@H](NC(=O)[C@@H]1Cc2ccccc2CN1)C(=O)Nc1ccc2c(c1)OCCO2 | -65.5% |
